Each structure is given as a SMILES string. Counter-ions that a name gives are not always drawn.

The assay relates to Danio rerio larvae (5 dpf). Nature of the assay: 1-h baseline activity (% time moving, periods 1-6) minus DMSO control (percentage points); higher = more locomotor activity than DMSO larvae. Particulars: 10 µM; exposure time: 3 h pre-incubation + 3 h imaging. As for the experimental part: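 Wild-type 5 dpf zebrafish larvae (n=48 per drug, 96-well plates, 28.5 °C) were exposed to Tocris FDA-approved library compounds at 10 µM (0.1% DMSO) for 3 h before and 3 h during imaging. Images were taken every 6 s during visual and acoustic stimuli, and larvae were tracked with Z-LaP Tracker. Each measure is the treated-group mean minus the DMSO control mean (n=844), in percentage points. This mapping covers compounds with 5-character plate codes.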
For `CNC(=O)c1cc(Oc2ccc(NC(=O)Nc3ccc(Cl)c(C(F)(F)F)c3)cc2)ccn1` [Sorafenib], the 1-h baseline activity was -0.439.

For the compound `CC(C)COCC(CN(Cc1ccccc1)c1ccccc1)N1CCCC1` (configuration not stated) [Bepridil hydrochloride], the 1-h baseline activity is -2.55.

For the compound `C[C@@H]1C[C@H]2[C@@H]3CCC4=CC(=O)C=C[C@]4(C)[C@@]3(F)[C@@H](O)C[C@]2(C)[C@@]1(O)C(=O)CO` [Dexamethasone], the 1-h baseline activity amounted to 15.7.

In the case of `OCc1cc(C(O)CNCCCCCCOCCCCc2ccccc2)ccc1O` (configuration not stated) [Salmeterol xinafoate], the 1-h baseline activity was 12.2.

For the compound `N#Cc1ccc2[nH]cc(CCCCN3CCN(c4ccc5oc(C(N)=O)cc5c4)CC3)c2c1` [Vilazodone hydrochloride], the 1-h baseline activity was -24.2.

For the compound `COCCc1ccc(OCC(O)CNC(C)C)cc1` (configuration not stated) [Metoprolol tartrate], the 1-h baseline activity was found to be 3.15.

Consider `Cc1cc2c(s1)Nc1ccccc1N=C2N1CCN(C)CC1` [Olanzapine], for which the 1-h baseline activity was found to be 6.18.

As to `OCCN1C[C@H](O)[C@@H](O)[C@H](O)[C@H]1CO` [Miglitol], the 1-h baseline activity is -2.34.

With `CN(C)CCc1c[nH]c2ccc(C[C@H]3COC(=O)N3)cc12` [Zolmitriptan], the 1-h baseline activity was determined as 6.44.

For the compound `C#CCN[C@@H]1CCc2ccccc21` [Rasagiline mesylate], the 1-h baseline activity is 4.3.

As for `COc1ccccc1Oc1c(NS(=O)(=O)c2ccc(C(C)(C)C)cc2)nc(-c2ncccn2)nc1OCCO` [Bosentan], the 1-h baseline activity was 1.43.

Consider `COc1cc(N)c(Cl)cc1C(=O)NC1CCN(CCCOc2ccc(F)cc2)CC1OC` (configuration not stated) [Cisapride], for which the 1-h baseline activity is -0.963.

Regarding `O=c1n(CCCN2CCN(c3cccc(Cl)c3)CC2)nc2ccccn12` [Trazodone hydrochloride], the 1-h baseline activity is -3.8.

As for `CNS(=O)(=O)Cc1ccc2[nH]cc(CCN(C)C)c2c1` [Sumatriptan succinate], the 1-h baseline activity was determined as 9.45.

For the compound `O=C(O)C[C@H](O)C[C@H](O)/C=C/c1c(C2CC2)nc2ccccc2c1-c1ccc(F)cc1` [Pitavastatin calcium], the 1-h baseline activity is -1.53.

Turning to `O=C1CCc2ccc(OCCCCN3CCN(c4cccc(Cl)c4Cl)CC3)cc2N1` [Aripiprazole], the 1-h baseline activity was determined as 6.58.

On to `C[C@H]1O[C@H](O[C@H]2[C@H](O)[C@@H](O)[C@@H](O[C@H]3[C@H](O)[C@@H](O)C(O)O[C@@H]3CO)O[C@@H]2CO)[C@H](O)[C@@H](O)[C@@H]1N[C@H]1C=C(CO)[C@@H](O)[C@H](O)[C@H]1O` (some centres not stated) [Acarbose], for which the 1-h baseline activity was -1.61.

Consider `NS(=O)(=O)c1cc2c(cc1Cl)NC(C1CC3C=CC1C3)NS2(=O)=O` (configuration not stated) [Cyclothiazide], for which the 1-h baseline activity was 0.814.

In the case of `CCCC1O[C@@H]2C[C@H]3[C@@H]4CCC5=CC(=O)C=C[C@]5(C)[C@H]4[C@@H](O)C[C@]3(C)[C@]2(C(=O)CO)O1` (some centres not stated) [Budesonide], the 1-h baseline activity was determined as 3.74.

`CCCCCCCN(CC)CCCC(O)c1ccc(NS(C)(=O)=O)cc1` (configuration not stated) [Ibutilide hemifumarate]: the 1-h baseline activity was -6.03.

Consider `COc1cc([C@@H]2c3cc4c(cc3[C@@H](O[C@@H]3O[C@@H]5CO[C@@H](C)O[C@H]5[C@H](O)[C@H]3O)[C@H]3COC(=O)[C@H]23)OCO4)cc(OC)c1O` [Etoposide], for which the 1-h baseline activity stood at 4.86.

For `Clc1ccc2nsnc2c1NC1=NCCN1` [Tizanidine hydrochloride], the 1-h baseline activity was -14.

On to `CN[C@H]1CC[C@@H](c2ccc(Cl)c(Cl)c2)c2ccccc21` [Sertraline hydrochloride], for which the 1-h baseline activity was -24.

Turning to `CCCc1nn(C)c2c(=O)[nH]c(-c3cc(S(=O)(=O)N4CCN(C)CC4)ccc3OCC)nc12` [Sildenafil citrate], the 1-h baseline activity is -12.4.

Consider `CC(C)(C(=O)O)c1ccc(C(O)CCCN2CCC(C(O)(c3ccccc3)c3ccccc3)CC2)cc1` (configuration not stated) [Fexofenadine hydrochloride], for which the 1-h baseline activity came out at 5.08.

For the compound `OC(c1cc(C(F)(F)F)nc2c(C(F)(F)F)cccc12)C1CCCCN1` (configuration not stated) [Mefloquine hydrochloride], the 1-h baseline activity was -2.24.

As for `COc1cc2nccc(Oc3ccc(NC(=O)C4(C(=O)Nc5ccc(F)cc5)CC4)cc3)c2cc1OC`, the 1-h baseline activity was determined as 15.1.

For the compound `CC[C@H]1OC(=O)[C@H](C)[C@@H](O[C@H]2C[C@@](C)(OC)[C@@H](O)[C@H](C)O2)[C@H](C)[C@@H](O[C@@H]2O[C@H](C)C[C@H](N(C)C)[C@H]2O)[C@](C)(O)C[C@@H](C)CN(C)[C@H](C)[C@@H](O)[C@]1(C)O` [Azithromycin], the 1-h baseline activity was -12.

With `CN(C)C(=N)NC(=N)N` [Metformin hydrochloride], the 1-h baseline activity is -8.39.

For `CNCc1ccc(-c2[nH]c3cc(F)cc4c3c2CCNC4=O)cc1` [Rucaparib camsylate], the 1-h baseline activity was -14.5.

For `CC(=O)Nc1ccc(O)cc1` [Acetaminophen], the 1-h baseline activity was determined as 6.48.

Consider `CC(C)OC(=O)C(C)(C)Oc1ccc(C(=O)c2ccc(Cl)cc2)cc1` [Fenofibrate], for which the 1-h baseline activity is 6.92.

`N#C[C@@H]1C[C@@H]2C[C@@H]2N1C(=O)[C@@H](N)C12CC3CC(CC(O)(C3)C1)C2` [Saxagliptin hydrochloride]: the 1-h baseline activity was 2.3.

Take `CCc1nc(N)nc(N)c1-c1ccc(Cl)cc1` [Pyrimethamine]: the 1-h baseline activity is -1.81.

Consider `COc1ccccc1OCC(O)CN1CCN(CC(=O)Nc2c(C)cccc2C)CC1` (configuration not stated) [Ranolazine dihydrochloride], for which the 1-h baseline activity amounted to 8.63.

As to `CC(=O)Oc1cc2c(s1)CCN(C(C(=O)C1CC1)c1ccccc1F)C2` (configuration not stated) [Prasugrel], the 1-h baseline activity was -2.32.

As for `NC(=O)OCC(COC(N)=O)c1ccccc1` [Felbamate], the 1-h baseline activity is -2.82.

The record behind these values is the supplement of paper PMC9950053.
